In PubChem BioAssay AID1814 (Broad Institute, 2009):
Hit rate of the full screen: of about 300,000 compounds, about 22,000 (7.3%) were called active. Inconclusive results (about 2%) are left out. No stated cut-off is given here; in the data, active means activity score below about -60%; inconclusive means mostly about -28% to -61%; inactive means positive scores. The entries come from a sample that favours actives as a whole.

Experiment: Activators working through SNCA 5'UTR binding (MLPCN) (AID 1814)
Settings: alpha-synuclein 5'UTR reporter, activators screen; active compounds read low; tested at 7.5 µM

SMILES	activity score
COc1cccc(NC(=O)C(=O)c2cn(CC(=O)N3CCOCC3)c3ccccc23)c1	-77.7% (active)
COC(=O)c1sc(NC(=O)c2csc3c2CCCC3)nc1C	-228% (active)
CC(Sc1nc2cc(Cl)ccc2s1)C(=O)Nc1ccc2c(c1)OCO2 (centres undefined)	-117% (active)
COc1ccc(NC(=O)C2COc3ccccc3O2)cc1 (centres undefined)	-133% (active)
CCn1c(=O)c2cc(C(=O)Nc3cccc(C(C)=O)c3)sc2c2ccccc21	-66.3% (active)
CCNC(=O)CSc1nc(-c2ccccc2)cs1	-105% (active)
Cc1ccc(-c2nc(-c3cccnc3)sc2CC(=O)Nc2ccc(C)c(Cl)c2)cc1	54.1% (inactive)
CC1Cc2ccccc2N1C(=O)CSc1nc2ccccc2o1 (centres undefined)	-87.9% (active)
C/C(=N\Nc1ncc(Cl)cc1Cl)c1cccs1	-91.6% (active)
Cc1ccnc(NC(=O)c2ccoc2C)c1	-147% (active)
N#Cc1cccc(NC(=O)COC(=O)c2ccccc2C(=O)c2ccc(Cl)c([N+](=O)[O-])c2)c1	-63.7% (active)
CCOC(=O)c1c(C)[nH]c2c1-c1ccccc1C(=O)C2=O	99.5% (inactive)
CN1CCN(CCCNC(=O)c2ccc(/C=C3\Oc4ccccc4N(Cc4ccc(Cl)cc4)C3=O)cc2)CC1	96.5% (inactive)
COc1cc(NC(=S)N2CCCC(C)C2)c(OC)cc1Cl (centres undefined)	-79% (active)
CCc1ccccc1NC(=O)c1cc(-c2ccc3c(c2)OCO3)on1	-145% (active)
Cn1c(-c2ccc(C(=O)c3ccccc3)s2)nc2ccccc21	-73.8% (active)
C/C(=N\NC(=O)c1ccc2ccccc2c1)c1cccnc1	-68.8% (active)
O=C(c1cnn(-c2ccc(Cl)cc2)c1)c1ccccc1O	-238% (active)
Cc1nc2sc(C(=O)c3ccccc3)c(N)c2c2c1CCCC2	-156% (active)
Cc1ccc(OCc2cc(C(=O)N(C)CCc3ccccc3)no2)cc1C	-115% (active)
CC1CCCCN1S(=O)(=O)c1ccc(C(=O)Nc2nnc(-c3cccs3)o2)cc1 (centres undefined)	89.9% (inactive)
CCCOc1ccc(C(=O)C(CCC(CNCC)C(=O)c2ccc(OCCC)cc2)CNCC)cc1 (centres undefined)	107% (inactive)
Cc1ccc(-c2noc(C3CCCN(C(=O)c4cccc(Cl)c4)C3)n2)o1 (centres undefined)	-109% (active)
Cc1cc(=O)n2[nH]c(-c3cccc(Cl)c3)cc2n1	-79% (active)
Cc1ccc(Cc2nc(-c3cccc(C)c3)no2)cc1	-173% (active)
CSc1ccccc1NC(=O)c1cnc2sc(C)cn2c1=O	-129% (active)

SMILES	activity score
COc1ccc(NC(=O)Nc2cccc3cccnc23)cc1	-211% (active)
CC(=O)c1cc(C#N)c(SCC(=O)Nc2nccs2)nc1C	-110% (active)
Cc1ccc(NC(=O)Nc2ccccc2)c(Br)c1	-192% (active)
Cc1ccc2cc(/C=N/Nc3ccc(C(=O)O)cc3)c(Cl)nc2c1	-167% (active)
C/C(=N\Nc1nc2ccccc2[nH]1)c1cccs1	-116% (active)
COc1ccc(/C=C2\SC(=S)N(CCCC(=O)NC3CCCC3)C2=O)cc1OC	83.7% (inactive)
COc1ccc(Nc2oc(-c3ccccc3Cl)nc2C#N)cc1	-108% (active)
Nc1[nH][nH]c(=O)c1N=Nc1ccc2c(c1)OCO2	-112% (active)
Cc1nn2cc(-c3ccc(Cl)cc3)cnc2c1Br	-110% (active)
Cc1noc(C)c1/C=N/Nc1ccc2ccccc2n1	-146% (active)
Cc1ncc(CC(=O)n2cc(C(=O)c3cc(Cl)ccc3O)cn2)s1	-71% (active)
Cc1csc(NC(=O)c2ccc(C)s2)n1	-174% (active)
O=C(NCCOc1cccnc1)c1ccc(OC2CCN(Cc3ccccn3)CC2)cc1	95.3% (inactive)
O=C(N/N=C/c1cc2c(cc1Br)OCO2)C1COc2ccccc2O1 (centres undefined)	-96.1% (active)
CC1CCN(C(=S)c2ccc(-c3ccc(Cl)cc3Cl)o2)CC1	-91.3% (active)
O=C(Nc1ccccc1Cl)c1ccc2nsnc2c1	-133% (active)
Cc1ccc(OCC(=O)Nc2ccc(-c3nnc(-c4ccco4)o3)cc2)cc1	-69.1% (active)
O=C(/C=C/c1ccc([N+](=O)[O-])o1)NNC(=O)c1ccc(F)cc1	-94.3% (active)
CCOC(=O)CSC1=C(C#N)C(c2sccc2C)CC(=O)N1 (centres undefined)	75% (inactive)
Cc1ccc(NC(=O)c2cc(-c3ccccc3O)n[nH]2)cc1C	-129% (active)
CCc1ccc2nc3sc(C(=O)Nc4nnc(CC)s4)c(N)c3cc2c1	-71.1% (active)
O=C(COc1ccccc1)Nc1ccc(F)cc1	-69.2% (active)
COc1cc(/C=N/n2c(C)n[nH]c2=S)ccc1OCc1ccccc1	-106% (active)
Cc1ccc(SCCSc2ncccn2)cc1	-110% (active)
O=C(NCCSc1ccccc1)c1ccco1	-162% (active)
Cc1cccc(NC(=O)COc2ccc(Br)cc2C)n1	-210% (active)

SMILES	activity score
O=C(Nc1ccccc1)Nc1ccc(C(F)(F)F)cn1	-120% (active)
c1cnc(Nc2nc(-c3ccc4ccccc4c3)cs2)nc1	-125% (active)
COCC1CCCN(Cc2nc(-c3ccc4c(c3)OCO4)no2)C1 (centres undefined)	-62.5% (active)
O=C(CN1C(=O)c2ccccc2S1(=O)=O)N1CCc2ccccc21	93.5% (inactive)
Cc1nn(C(=O)c2ccoc2C)c(N)c1-c1ccccc1	-109% (active)
NS(=O)(=O)c1ccc(Nc2nc(-c3ccccc3)cs2)cc1	-117% (active)
O=S(=O)(Nc1ccc2nc(-c3ccco3)[nH]c2c1)c1ccccc1	-181% (active)
CCOC(=O)N/N=C/c1cn(Cc2ccccc2Cl)c2ccccc12	42.5% (inactive)
Cc1csc(NC(=O)Nc2ccccc2[N+](=O)[O-])n1	-255% (active)
COc1cc2c(cc1/C=C1/NC(=O)N(c3ccccc3)C1=O)OCO2	-142% (active)
CCOc1ccc(/C(O)=C2\C(=O)C(=O)N(c3ccc(OC)cc3)C2c2ccccc2[N+](=O)[O-])cc1 (centres undefined)	-69.2% (active)
COc1ccc(CNc2ccc3c(c2)CCC3)cc1OC	-177% (active)
Cc1ccc(NC(=S)N2CCN(c3ncccn3)CC2)cc1C	-84.3% (active)
COc1ccc(-c2nc(-c3ccccc3)no2)c(OC)c1	68.9% (inactive)
COc1ccc2nc(N3CCN(C(=O)c4ccc([N+](=O)[O-])o4)CC3)sc2c1	-160% (active)
COc1ccc(-c2noc(-c3ccc(C)cc3)n2)cc1	-153% (active)
CCCn1nnc2sc3c(c2c1=O)CCC(C)C3 (centres undefined)	-131% (active)
Oc1ccc(Br)cc1/C=N/Nc1ccccn1	66.4% (inactive)
Cc1cc(Br)ccc1NC(=S)NC1CCCC1	-66.7% (active)
Cc1ccc(Nc2nc(-c3ccc(O)cc3O)cs2)nc1	-189% (active)
O=C(CSC1=NCCS1)Nc1nc(-c2ccccc2)cs1	-83% (active)
COc1ccc(Nc2cc(=O)oc3ccccc23)cc1	-97.7% (active)
C=C(C)C(=O)O[C@H]1C/C(C)=C\C(=O)/C=C(\C)[C@H](O)[C@@H]2OC(=O)C(=C)[C@@H]21	-250% (active)
CSC(=S)N/N=C/c1c[nH]c2ccccc12	-107% (active)
COc1ccccc1OCC(=O)O/N=C(\N)c1ccccn1	-121% (active)
Cc1ccc(-c2nc(COC(=O)c3c(C)noc3C)cs2)cc1	-170% (active)

SMILES	activity score
COc1ccc(-c2csc(NC(=O)COC(=O)Cc3ccc(Cl)cc3Cl)n2)cc1	-99.4% (active)
Cc1cc2oc3ccc(NCCC4CCCN4C)cc3c(=O)c2cc1C (centres undefined)	-102% (active)
CCOC(=O)c1sc(=NC(=O)/C=C/c2cccs2)n(C)c1C	-201% (active)
O=[N+]([O-])c1ccccc1N/N=C1\CCc2ccccc21	-187% (active)
O=C(Nc1ccc(S(=O)(=O)N2CCOCC2)cc1)c1ccc2ncsc2c1	-76.4% (active)
Cc1ccc(NC(=O)NC(=O)c2ccccc2)cc1F	-128% (active)
O=C(Nc1nc(-c2ccc3c(c2)OCO3)cs1)c1ccncc1	-99.5% (active)
CC(=O)N1CCC(C(=O)Nc2nc(-c3ccccc3)ns2)CC1	-82.9% (active)
O=[N+]([O-])c1cccc(/C=N/Nc2ncc(Br)cn2)c1	-194% (active)
CC(C)(C)C1CCc2c(sc3nc(SCC(N)=O)nc(N)c23)C1 (centres undefined)	-196% (active)
O=C(Nc1cccc(Cl)c1)Nc1ccccc1NS(=O)(=O)c1cccs1	-81.4% (active)
O=C(Nc1ccn(Cc2ccccc2)n1)c1cccc(F)c1	-95.8% (active)
OC(c1nnc(-c2ccccc2)o1)c1cccs1 (centres undefined)	-90.8% (active)
Nc1ccccc1SCc1cc([N+](=O)[O-])cc2c1OCOC2	-66.8% (active)
O=c1c(-c2ccccc2)coc2cc(O)ccc12	-128% (active)
COc1ccc(OC)c(C2C3=C(N=c4s/c(=C\c5cccc(O)c5)c(=O)n42)c2ccccc2CC3)c1 (centres undefined)	58.4% (inactive)
COc1ccc(CCc2nc(-c3cccs3)no2)cc1	-148% (active)
Cc1ccc(OCCCC(=O)N2CCOCC2)c(C)c1	-75.1% (active)
CN(CCO)c1ccc(/C=N/Nc2nncc3ccccc23)cc1	57.2% (inactive)
COc1cc(NC(=O)c2ccc(-c3csc(C)n3)cc2)c(OC)cc1Cl	-64.4% (active)
CCOc1ccc(N2C(=O)CC(N(O)c3ccccc3)C2=O)cc1 (centres undefined)	-65% (active)
O=C(NC1CCCCC1)c1cc(C2CC2)on1	-78% (active)
COCn1c(COc2ccccc2)nc2ccccc21	-65.8% (active)
COc1ccc(-n2nnnc2-c2nc3ccccc3s2)cc1	-77.3% (active)
CN1C2CCC1/C(=C\c1ccccc1Cl)C(=O)/C2=C\c1ccccc1Cl	-89% (active)
Cc1cccc(N2C(=O)C3C(c4ccccc4)OC4(C(=O)c5ccccc5C4=O)C3C2=O)c1 (centres undefined)	-66.3% (active)
